PINK1 expr mod: PINK1 expression modulation. PINK1 immunofluorescence, high-content cytometry, 24 h. Potency, µM (series often up to 76.6 µM), without a hit: at the top dose activation (PINK1 increase), actives largely listed as activators. 0.2% of 410,000 active. AID 624263; active = well fitted activation curve with a large enough effect; inconclusive = small, poorly fitted or top-dose-only effect; cell line not stated here; also: % of control where 0% means no effect; nearly all actives have a fitted effect of over 65% in size
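Fluorescence from anti-PINK1 antibody, together with nuclear and cell stains, was scanned on a laser-scanning cytometer. Before staining, stable-line cells were incubated 24 hours with compounds at 5 concentrations; primary antibody 12 h at 10 degrees C.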
MCF10A rerep: inducers of DNA re-replication in MCF 10A breast cells | Potency, µM (doses to about 46.1 µM), inactives show at the top dose activity, positive = re-replication, most hits filed as activators | AID 624296 | MCF 10A DNA re-replication, Hoechst nuclear intensity, 48 h | 2.9% of 350,000 active; also: % of control where 0% means no effect; nearly all actives have a fitted effect of over 50% in size
KB-3-1 cytotox: kills parental KB-3-1 adenocarcinoma cells; AID 1347075; Potency, µM (highest dose often 46.1 µM), actives largely listed as cytotoxic; 1.4% of 400,000 active; KB-3-1 viability, CellTiter-Glo ATP luminescence, 72 h; also: % is scaled to controls: 0 for no effect and ±100 for the full control effect; nearly all actives have a fitted effect of over 60% in size
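Viability of parental KB-3-1 cells, measured by CellTiter-Glo luminescence, followed a 72 h incubation at 37 °C with pinned compounds in phenol-red-free DMEM containing 10% FBS.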
SW480 rerep: inducers of DNA re-replication in SW480 colon cancer cells. Potency, µM (highest dose often 46.1 µM), without a hit: at the top dose re-replication activation, most hits filed as activators. 1.8% of 340,000 active. SW480 DNA re-replication, Hoechst DNA content imaging, 48 h. AID 624297; also: % of control where 0% means no effect; nearly all actives have a fitted effect of over 55% in size
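Image-based DNA-content assay: after two days of treatment, nuclei were labelled with the DNA dye Hoechst and imaged, and hits were compounds raising the count of nuclei showing high fluorescence intensity.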
KB-V1 MDR tox: KB-V1 MDR subline cytotoxicity; KB-V1 MDR cells viability, CellTiter-Glo, 72 h; 3.4% of 400,000 active; Potency, µM (top dose mostly 46.1 µM), actives largely listed as cytotoxic; also: % is scaled to controls: 0 for no effect and ±100 for the full control effect; nearly all actives have a fitted effect of over 60% in size
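KB-V1 cells (P-gp-expressing MDR subline of KB-3-1) in phenol-red-free DMEM with 10% FBS were exposed to library compounds over a concentration series for 72 h at 37 degrees C. Viability read by CellTiter-Glo luminescence; concentration-effect curves fitted after normalization.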
PTAP TSG101 blk: blocks PTAP/TSG101 interaction to inhibit HIV-1 budding. 340,000 tested, under 10 active. Fluorescence polarization, FITC-PTAP peptide / Tsg101 binding. Potency, µM (titrated, usually from 115 µM), without a hit: at the top dose activity change, negative = inhibition, actives largely listed as inhibitors. Q99816; active = well fitted inhibition curve with a large enough effect in the main read-out, with a control signal flat, not every such curve was filed as active; inconclusive = small, poorly fitted or top-dose-only effect, or effect the other way, or a change in a side signal; inactive = no such curve, though single readings can be large or run the other way; also: % of control where 0% means no effect
Target sequence (Q99816 whole entry, looked up): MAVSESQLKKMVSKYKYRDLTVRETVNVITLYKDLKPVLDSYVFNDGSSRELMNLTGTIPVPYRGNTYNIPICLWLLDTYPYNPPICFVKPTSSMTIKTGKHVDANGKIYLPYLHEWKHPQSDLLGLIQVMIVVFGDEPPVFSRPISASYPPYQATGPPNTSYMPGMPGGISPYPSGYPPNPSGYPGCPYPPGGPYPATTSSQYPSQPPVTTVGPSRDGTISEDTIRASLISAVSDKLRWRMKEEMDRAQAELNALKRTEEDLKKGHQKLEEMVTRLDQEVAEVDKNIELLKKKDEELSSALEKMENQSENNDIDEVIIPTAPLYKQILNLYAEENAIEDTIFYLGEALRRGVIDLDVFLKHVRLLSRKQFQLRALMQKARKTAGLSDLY
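FP read-out: FITC-PTAP peptide, 50 nM final, binding Tsg101 binding domain, 10 uM final; 20 min, r.t.; 10 mM HEPES pH 7.5, 0.15 M NaCl, 0.01% Tween 20, 3 mM EDTA, 0.1 mM TCEP.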
An asterisk follows results filed as active; i = inactive; ? = inconclusive; . = no result given; ! = not confirmed by another sample; [ ] = another dose, or the depositor's remark. In the library only some 6.8% were active in any assay of this set; here they are far more common. Unless noted, calls follow the shape of the dose curve; as a rule, active = well fitted curve in the direction sought with a large enough effect; inconclusive = small, poorly fitted or top-dose-only effect, or another doubt; inactive = no such curve, though single readings can be large; an effect the other way counts as inactive or inconclusive. Potency is read from the fitted curve at half-maximal effect.

SMILES	PINK1 expr mod	MCF10A rerep	KB-3-1 cytotox	SW480 rerep	KB-V1 MDR tox	PTAP TSG101 blk
Cc1cc([N+](=O)[O-])nn1CCCC(=O)Nc1cc(Oc2ccc(F)cc2)cc([N+](=O)[O-])c1	?	-3%	i	-2%	5.8µM*	-3%
COc1ccc(C2CC(=O)c3c([nH]c(C(=O)OCc4ccccc4)c3C)C2)cc1 (stereo not drawn)	6%	.	i	.	?	.
Nc1c(C(=O)Nc2ccc(S(=O)(=O)N3CCCC3)cc2)sc2nc3cc4c(cc3cc12)CCC4	?	15%	?	-3%	?	0%
CC(C)C(=O)N1CCN(c2c(Cl)cccc2[N+](=O)[O-])CC1	0%	5%	?	-6%	15µM*	-2%
CCOC(=O)C1CCCN(C(=O)Cc2ccc(OC)c(OC)c2)CC1 (stereo not drawn)	0%	.	?	.	21µM*	.
C=CCn1c(=NC(=O)c2cc(-c3cccs3)nc3ccccc23)sc2cc(S(N)(=O)=O)ccc21	3%	?	i	21µM*	i	2%
COc1cc(OC)c(OC)cc1CNC(=O)c1ccc(COc2ccccc2)cc1	0%	8%	?	3%	12µM*	-2%
CCS(=O)(=O)c1ncc(Cl)c(C(=O)Nc2ccccc2)n1	-2%	.	?	.	i	.
CCCC(=O)C1=C(c2cccc(OC)c2)N(C(=O)CCC)n2c(C)nnc2S1	0%	.	.	.	.	.
O=C(NCc1ccc(OC(F)(F)F)cc1)c1cc(-c2ccccc2)nn1CC1CC(c2cccnc2)=NO1 (stereo not drawn)	1%	1%	i	22%	21µM*	-1%
O=C(c1ccncc1)N1CCC2(CC1)CCN(c1ccccc1)CC2	0%	.	.	.	.	.
O=S(=O)(c1ccc(Cl)cc1)c1nc(-c2ccco2)oc1SCc1ccccc1F	0%	.	i	.	i	.
Fc1cccc(/C=N/Nc2nccnc2Cl)c1	-2%	-3%	?	-2%	5.8µM*	-3%
O=C(CSc1nc2ccc([N+](=O)[O-])cc2[nH]1)NC1CCCCCC1	14µM*	?	?	1%	13µM*	-1%
Cc1nc(N2CCN(S(=O)(=O)c3cccc4nonc34)CC2)c2c3c(sc2n1)CCCC3	4%[38.3 µM]	18µM*	i	1%	i	-2%
CC/C(=C/c1ccccc1)c1cc(Oc2ccccc2)cc2oc3ccccc3c12	.	.	i	.	i	.
COc1ccc(NC(=O)c2cc3ccccc3cc2O)cc1	?	4.6µM*	i	?	i	-1%
CCCOC(=O)Nc1nc2ccccc2o1	-1%	-1%	i	-21%	i	-1%
O=S(=O)(c1ccccc1F)N1CCN(Cc2cc3c(cc2Br)OCCO3)CC1	1%	?	i	-6%	21µM*	-3%
Fc1cccc(-c2nnn3c2nc(Cl)c2ccccc23)c1	-2%	2.6µM*	i	5.8µM*	i	-6%
O=C(CSc1nc(-c2ccccc2)no1)N1CCCCC1	0%	.	i	.	i	.
COc1cccc(C2CNC3(CCCC(C)C3)c3[nH]c4ccccc4c32)c1OC (stereo not drawn)	5%	18µM*	i	95%	?	-1%
Clc1ccc(-c2nn3c(-c4cc(-c5ccccc5)n[nH]4)nnc3s2)cc1	0%	.	i	.	?	.
CCN1CCN(c2c(S(=O)(=O)c3ccc(C)c(C)c3)cnc3cc(OC)c(OC)cc23)CC1	4%	.	?	.	?	.
COc1ccc(OCc2nc3c4c(ncn3n2)-c2ccccc2CC42CCCC2)cc1	10%	-40%	i	7%	12µM*	-1%
SMILES	PINK1 expr mod	MCF10A rerep	KB-3-1 cytotox	SW480 rerep	KB-V1 MDR tox	PTAP TSG101 blk
NNc1nc(C(F)(F)F)nc2ccccc12	0%	-2%	i	-2%	i	0%
CCOC(=O)c1cnc(SCCc2ccccc2)nc1N	5%	2%	i	-1%	23µM*	-4%
CCC[C@@H](CN1CCC[C@H]1CN1C(N)=NC[C@@H]1Cc1ccccc1)N1C[C@@H](Cc2ccccc2)N(CCCC2CCCC2)C1=N	1%	-11%	i	-8%	i	.
CCc1nc2c(sc3nc4c(cc32)COC(C)(C)C4)c(=O)n1Cc1ccco1	15%	3%	?	-6%	12µM*	2%
CC(=O)c1cccc(Nc2ccc(-c3ccccc3F)nn2)c1	2%	0%	i	-3%	i	-3%
CC1Oc2ccccc2N(CC(=O)NCCc2ccccc2)C1=O (stereo not drawn)	1%	-5%	i	-5%	16µM*	1%
COc1cccc(C(C(=O)NC2CCCC2)N2CCN(c3cc(C)ccc3C)CC2)c1OC (stereo not drawn)	.	.	?	.	16µM*	.
CCCCN(CCCC)C(=O)CSc1nnc(-c2cc(OC)c(OC)c(OC)c2)o1	11%[38.3 µM]	-4%	?	0%	13µM*	-3%
CCCOc1ccc(C2=NC(c3ccc(F)cc3)=Nc3ccc(OC)cc3N2)cc1	2%	.	i	.	i	.
COc1ccc(C[C@H]2CN3C(=NC[C@@H]3Cc3ccccc3)N2CCNC(=O)CCC2CCCCC2)cc1	1%	?	?	?	16µM*	-4%
C(=C\c1ccc2ccccc2n1)/c1cccnc1	1%	.	?	.	i	.
Cc1ccc(S(=O)(=O)c2nc(S(=O)(=O)c3ccc(C)cc3)c(NCCCOC(C)C)s2)cc1	-1%	.	i	.	?	.
COc1ccc(NC(=O)Cn2c(SCc3ccc(C)cc3)nc3cccnc32)c(OC)c1	1%	.	.	.	.	.
Cc1ccc(CS/C(Nc2ccccc2C)=C(\C#N)C(=O)NCc2ccco2)c(C)c1	1%[38.3 µM]	?	?	14%	15µM*	-8%
COC(=O)c1ccc(C(=O)NC2CCCc3c2cnn3-c2ccccc2F)nc1 (stereo not drawn)	5%	15µM*	?	18µM*	4.1µM*	-2%
Nc1c(Cl)ncnc1N1CCOCC1	-3%[38.3 µM]	0%	i	2%	i	-11%
CCc1ccc(C2c3[nH]c4ccccc4c3CCN2C(=O)c2cc(C)nn2C)cc1 (stereo not drawn)	4%	23µM*	?	?	?	-3%
Cc1ccc(OCC(=O)N/N=C\c2ccc(-c3cccc(C(=O)O)c3)o2)c(C)c1	6%	?	i	-10%	i	-1%
Cc1noc(C)c1COc1ccccc1C(=O)NC(C)CCc1ccccc1 (stereo not drawn)	5%	-1%	i	4.1µM*	i	-3%
CC1=C(C(=O)Nc2ccccn2)C(c2cccnc2)n2nnnc2N1 (stereo not drawn)	5%[38.3 µM]	8.2µM*	i	?	i	-3%
CC(=O)c1c(C)[nH]c(-c2ccccc2)c1C	3%	3%	i	-2%	i	-1%
CCOC(=O)c1ccc(N2C(=O)c3n[nH]c(-c4ccco4)c3C2c2cccc(O)c2)cc1 (stereo not drawn)	-1%	.	i	.	i	.
